Results filed as inconclusive are left out. Where a call stands in place of a potency, no number is given. Unmarked numbers belong to inactive results. The source made the active and inactive calls. Calls follow the shape of the dose curve; as a rule, active = well fitted curve in the direction sought with a large enough effect in the repeat runs; inconclusive = weak or mixed curves; inactive = no such curve, though single readings can be large; an effect the other way counts as inactive or inconclusive.
Columns and labels:
[1] = molecular target: Cytochrome P450 2C9 (Homo sapiens) (UniProt P11712); assay: Cytochrome P450 Family 2 Subfamily C Member 9 (CYP2C9) small molecule antagonists: luciferase reporter qHTS assay (AID 1671198); also: potency is read from the fitted curve at half-maximal effect
Sequence of Cytochrome P450 2C9 (Homo sapiens) (P11712 whole entry, looked up): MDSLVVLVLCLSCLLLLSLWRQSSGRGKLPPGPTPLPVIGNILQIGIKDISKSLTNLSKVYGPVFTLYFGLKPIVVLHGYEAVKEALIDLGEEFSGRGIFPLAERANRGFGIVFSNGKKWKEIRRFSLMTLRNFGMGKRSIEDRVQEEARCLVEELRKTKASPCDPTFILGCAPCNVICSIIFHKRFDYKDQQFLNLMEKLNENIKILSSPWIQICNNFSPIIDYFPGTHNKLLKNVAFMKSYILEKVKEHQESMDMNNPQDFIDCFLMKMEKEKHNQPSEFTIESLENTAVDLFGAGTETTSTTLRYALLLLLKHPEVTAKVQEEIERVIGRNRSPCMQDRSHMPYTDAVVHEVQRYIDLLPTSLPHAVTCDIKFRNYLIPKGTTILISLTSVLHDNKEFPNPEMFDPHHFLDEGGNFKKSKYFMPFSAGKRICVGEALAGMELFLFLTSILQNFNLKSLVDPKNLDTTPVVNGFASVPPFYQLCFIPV
In short: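 P450-Glo proluciferin substrate with CYP2C9 enzyme; 10 min RT preincubation, then NADPH regeneration 1 h at 37C; luciferin detection reagent 20 min RT, luminescence in relative luminescence units.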

[2] = molecular target: Cytochrome P450 1A2 (Homo sapiens) (UniProt P05177); assay: Cytochrome P450 Family 1 Subfamily A Member 2 (CYP1A2) small molecule antagonists: luciferase reporter qHTS assay (AID 1671199); also: potency is read from the fitted curve at half-maximal effect
Sequence of Cytochrome P450 1A2 (Homo sapiens) (P05177 whole entry, looked up): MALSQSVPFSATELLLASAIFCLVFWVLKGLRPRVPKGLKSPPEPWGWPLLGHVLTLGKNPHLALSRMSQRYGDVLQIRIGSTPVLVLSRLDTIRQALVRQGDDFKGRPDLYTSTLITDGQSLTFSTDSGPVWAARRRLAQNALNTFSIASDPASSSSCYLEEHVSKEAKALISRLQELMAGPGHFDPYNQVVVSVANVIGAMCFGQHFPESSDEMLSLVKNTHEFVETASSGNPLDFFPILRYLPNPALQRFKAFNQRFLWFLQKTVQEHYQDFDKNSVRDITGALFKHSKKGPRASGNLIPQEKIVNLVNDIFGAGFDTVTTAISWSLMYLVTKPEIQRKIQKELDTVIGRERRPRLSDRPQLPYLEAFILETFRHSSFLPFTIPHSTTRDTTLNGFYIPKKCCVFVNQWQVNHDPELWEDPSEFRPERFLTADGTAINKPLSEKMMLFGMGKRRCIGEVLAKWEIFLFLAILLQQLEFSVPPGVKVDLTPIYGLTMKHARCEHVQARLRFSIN
In short: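 Quantitative high-throughput format using the P450-Glo CYP1A2 system. Reaction initiated by NADPH regeneration solution, 1 h at room temperature, then stopped with detection reagent; luminescence measured 20 min later.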

[3] = molecular target: Voltage-gated inwardly rectifying potassium channel KCNH2 (Homo sapiens) (UniProt Q12809); assay: Human Ether-a-go-go-Related Gene (hERG) channel small molecule antagonists: fluorescence cell-based qHTS assay (AID 1671200);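 also: hERG-expressing U2OS cells given a thallium stimulus after FluxOR II dye loading; series mostly up to about 77 µM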
Sequence of Voltage-gated inwardly rectifying potassium channel KCNH2 (Homo sapiens) (Q12809 whole entry, looked up): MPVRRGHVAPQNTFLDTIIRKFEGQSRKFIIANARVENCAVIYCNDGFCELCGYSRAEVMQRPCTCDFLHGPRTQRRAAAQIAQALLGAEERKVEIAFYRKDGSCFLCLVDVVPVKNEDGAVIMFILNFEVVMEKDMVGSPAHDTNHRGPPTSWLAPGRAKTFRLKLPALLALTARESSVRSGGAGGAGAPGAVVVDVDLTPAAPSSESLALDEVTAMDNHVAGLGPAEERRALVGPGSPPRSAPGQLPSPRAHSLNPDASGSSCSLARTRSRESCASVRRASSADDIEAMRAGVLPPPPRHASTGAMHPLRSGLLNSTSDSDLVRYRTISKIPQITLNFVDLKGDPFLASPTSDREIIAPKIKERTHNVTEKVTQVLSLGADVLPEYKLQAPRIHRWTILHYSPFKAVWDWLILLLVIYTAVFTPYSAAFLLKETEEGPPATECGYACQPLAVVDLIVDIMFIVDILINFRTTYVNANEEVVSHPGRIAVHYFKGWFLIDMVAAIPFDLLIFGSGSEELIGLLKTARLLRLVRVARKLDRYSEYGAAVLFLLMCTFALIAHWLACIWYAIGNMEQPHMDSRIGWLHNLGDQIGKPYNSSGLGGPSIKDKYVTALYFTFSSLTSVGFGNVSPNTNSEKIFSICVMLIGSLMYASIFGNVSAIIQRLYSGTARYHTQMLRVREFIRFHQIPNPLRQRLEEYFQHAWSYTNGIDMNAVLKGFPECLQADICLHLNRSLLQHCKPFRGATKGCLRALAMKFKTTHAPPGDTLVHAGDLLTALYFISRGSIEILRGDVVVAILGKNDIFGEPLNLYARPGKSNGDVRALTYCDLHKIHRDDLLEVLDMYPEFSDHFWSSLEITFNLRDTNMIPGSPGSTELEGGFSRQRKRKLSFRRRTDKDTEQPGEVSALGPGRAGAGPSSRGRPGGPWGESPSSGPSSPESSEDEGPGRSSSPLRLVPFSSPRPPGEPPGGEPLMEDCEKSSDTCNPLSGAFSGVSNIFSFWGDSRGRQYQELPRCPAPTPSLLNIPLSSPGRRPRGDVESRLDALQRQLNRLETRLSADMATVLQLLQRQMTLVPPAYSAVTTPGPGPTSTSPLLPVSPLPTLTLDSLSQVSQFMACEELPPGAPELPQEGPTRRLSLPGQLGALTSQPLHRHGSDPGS
In short: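 Kinetic two-minute fluorescence traces, sampled at 1 s, were collected following thallium stimulus of U2OS cells (1000 per well) that had been cultured overnight at 37 C and loaded with FluxOR II.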

[4] = molecular target: Cytochrome P450 3A4 (Homo sapiens) (UniProt P08684); assay: Cytochrome P450 Family 3 Subfamily A Member 4 (CYP3A4) small molecule antagonists: luciferase reporter qHTS assay (AID 1671201); also: potency is read from the fitted curve at half-maximal effect
Sequence of Cytochrome P450 3A4 (Homo sapiens) (P08684 whole entry, looked up): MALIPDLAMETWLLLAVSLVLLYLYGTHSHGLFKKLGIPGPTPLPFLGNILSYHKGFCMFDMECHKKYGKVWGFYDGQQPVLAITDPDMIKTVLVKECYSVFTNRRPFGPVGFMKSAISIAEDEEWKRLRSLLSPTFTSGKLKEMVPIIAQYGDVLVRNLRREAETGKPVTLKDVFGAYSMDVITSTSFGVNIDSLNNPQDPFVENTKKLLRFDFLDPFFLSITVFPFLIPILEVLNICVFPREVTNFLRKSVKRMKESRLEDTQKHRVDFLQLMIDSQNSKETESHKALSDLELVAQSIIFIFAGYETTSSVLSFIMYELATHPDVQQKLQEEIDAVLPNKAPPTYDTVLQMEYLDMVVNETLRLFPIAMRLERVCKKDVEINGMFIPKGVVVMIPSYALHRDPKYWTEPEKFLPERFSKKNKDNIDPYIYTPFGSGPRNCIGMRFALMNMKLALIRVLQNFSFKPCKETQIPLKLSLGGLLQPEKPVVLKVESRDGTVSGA
In short: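 Proluciferin-to-luciferin conversion by CYP3A4, NADPH-regenerated, 1 h RT; luminescence read as RLU. Ketoconazole as control.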
Also: nearly all actives have a fitted effect of over 50% in size.

| Structure (SMILES) | Potency [1] | Potency [2] | Potency [3] | Potency [4] |
| --- | --- | --- | --- | --- |
| C[N+]1(C)CCCC(OC(=O)C(O)(c2ccccc2)c2ccccc2)C1 (stereo not given) | inactive | inactive | inactive | inactive |
| CCCCCCCCCC[N+](C)(C)[O-] | inactive | inactive | inactive | inactive |
| CCN[C@H]1C[C@H](C)S(=O)(=O)c2sc(S(N)(=O)=O)cc21 | inactive | inactive | inactive | inactive |
| CC1(C)OC[C@@H](COC(=O)CCc2ccc(OC[C@@H](O)CNCCNC(=O)N3CCOCC3)cc2)O1 | inactive | inactive | inactive | inactive |
| Cc1ccnc(NS(=O)(=O)c2ccc(N)cc2)n1 | inactive | inactive | inactive | inactive |
| O=S(=O)(O)c1cccc(S(=O)(=O)O)c1 | inactive | inactive | inactive | inactive |
| CCC(C)(CCCC(C)C)OC(C)=O (stereo not given) | inactive | inactive | inactive | inactive |
| CC(=O)c1cnccn1 | inactive | inactive | inactive | inactive |
| COc1ccc2cc1Oc1cc3c(cc1OC)CC[N+](C)(C)[C@H]3Cc1ccc(cc1)Oc1c(OC)c(OC)cc3c1[C@@H](C2)[N+](C)(C)CC3 | inactive | inactive | inactive | inactive |
| CN(C)C(=O)Oc1cccc([N+](C)(C)C)c1 | inactive | inactive | inactive | inactive |
| CCCCS(=O)(=O)N[C@@H](Cc1ccc(OCCCCC2CCNCC2)cc1)C(=O)O | inactive | inactive | inactive | inactive |
| CN(C)[C@@H]1C(=O)C(C(=O)NCN2CCCC2)=C(O)[C@@]2(O)C(=O)C3=C(O)c4c(O)cccc4[C@@](C)(O)C3C[C@@H]12 (stereo not given in full) | inactive | 17.4 µM (active) | inactive | inactive |
| CC(C#N)(CCC(=O)O)N=NC(C)(C#N)CCC(=O)O (stereo not given) | inactive | inactive | inactive | inactive |
| CCCCCCCCCCCCCCC(=O)O | inactive | 35.7 µM (active) | inactive | inactive |
| Nc1c2c(nc3c1CCC3)CCCC2 | inactive | inactive | inactive | inactive |
| OCCc1ccccn1 | inactive | inactive | inactive | inactive |
| Cc1coc2ccccc2c1=O | inactive | 15.5 µM (active) | inactive | inactive |
| C=C(C)C(=O)OCC(O)CO (stereo not given) | inactive | inactive | inactive | inactive |
| CCOC(=O)c1ccccc1 | inactive | inactive | inactive | inactive |

| Structure (SMILES) | Potency [1] | Potency [2] | Potency [3] | Potency [4] |
| --- | --- | --- | --- | --- |
| O=Cc1cccc(Br)c1 | 40.9 µM (active) | 16.3 µM (active) | inactive | 81.7 µM (active) |
| CCN(Cc1ccccc1)c1ccccc1 | 35.1 µM (active) | 35.1 µM (active) | inactive | inactive |
| CC(C)CCCO | inactive | inactive | inactive | inactive |
| CN(C)CCN(C)CCN(C)C | inactive | inactive | inactive | inactive |
| NC(=O)N[C@@H](CCC(=O)O)C(=O)O | inactive | inactive | inactive | inactive |
| CC(C)(C#N)Nc1nc(Cl)nc(NC2CC2)n1 | inactive | 39.9 µM (active) | inactive | 20 µM (active) |
| NC(CCC(=O)O)C(=O)O (stereo not given) | inactive | inactive | inactive | inactive |
| C=C(C)C(=O)OCC1CCCO1 (stereo not given) | inactive | inactive | inactive | inactive |
| CCCCOC(=O)CCC(C)=O | inactive | inactive | inactive | inactive |
| CC(C)C1CCC(O)CC1 (stereo not given) | inactive | inactive | inactive | inactive |
| CCOC(=O)COC(=O)c1ccccc1C(=O)OCC | 31.7 µM (active) | 7.96 µM (active) | inactive | inactive |
| CCCC(C)C(=O)OCC (stereo not given) | inactive | inactive | inactive | inactive |
| C[C@@H]1CCC[C@H](C)N1 | inactive | inactive | inactive | inactive |
| CC1=NN(c2cccc(S(=O)(=O)O)c2)C(=O)C1 | inactive | 44.8 µM (active) | inactive | inactive |
| CCOC(=O)CCC(=O)OCC | 35.6 µM (active) | inactive | inactive | inactive |
| C[C@H]1C[C@H]2[C@@H]3CCC4=CC(=O)C=C[C@]4(C)[C@H]3C(=O)C[C@]2(C)[C@@]1(O)C(=O)CO | 13.8 µM (active) | 27.5 µM (active) | inactive | inactive |
| Cc1ccc(C(=O)c2ccccc2)cc1 | 31.7 µM (active) | 31.7 µM (active) |  | inactive |
| CC(C)c1ccc2ncccc2c1 | inactive | 63.3 µM (active) | inactive | inactive |
| O=C(c1ccccc1)C1(O)CCCCC1 | 35.6 µM (active) |  | inactive | inactive |

Source: PubChem BioAssay (Tox21)
